Measurements from PubChem BioAssay (NCATS).
Where “and” joins values, the source holds several entries; their conditions need not be identical. Equal values may be shown once. Records with an inconclusive call do not appear. Calls of active or inactive are those of the source. Unless noted, calls follow the shape of the dose curve; as a rule, active = well fitted curve in either direction with a large enough effect (not every such curve was filed as active); inconclusive = small, poorly fitted or top-dose-only effect, or another doubt; inactive = flat fitted curve, though single readings scatter.

Legend:
[1] = AP1 Signaling Pathway (AID 357);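 also: ME-180 reporter cells stimulated with EGF at its EC50 level; % is scaled to controls: 0 for no effect and ±100 for the full control effect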
Summary of the method: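 First, ME-180 AP-1-bla cells were cultured overnight at 37 °C in low-serum Opti-MEM. Next, titrated compounds with EC50 EGF were incubated 5 hours. Finally, CCF4 was added for 2.5 hours and the 460/530 nm ratio recorded.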

[2] = Stat Signaling Pathway (AID 446);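 also: ME-180 cervical cancer cells given 40 pM IL-6 alongside compound; SIE-controlled beta-lactamase reporter measured as 460/530 nm FRET emission ratio; % is scaled to controls: 0 for no effect and ±100 for the full control effect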
Summary of the method: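 Normalization used AC90 stimulation (300 pM IL-6) and AC90 inhibition (125 nM pan-JAK inhibitor at 40 pM IL-6). The underlying signal is SIE-driven beta-lactamase in ME-180 cells after 5 h IL-6 exposure with compound.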

[3] = target: Glucocorticoid receptor (Homo sapiens) (UniProt P04150); assay: GR-GFP Redistribution (AID 450;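 active = compounds whose dose series gives a full or clear partial fitted curve of increased nuclear translocation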; also: potency is read from the fitted curve at half-maximal effect); conditions: U2OS GR-GFP nuclear translocation, laser cytometry, 2 h
[4] = target: Glucocorticoid receptor (Homo sapiens) (UniProt P04150); assay: GR-EFC Redistribution (AID 451; calls by dose curve; also: potency is read from the fitted curve at half-maximal effect); conditions: CHO-K1 GR-EFC translocation, beta-gal luminescence, 2 h
Summary of the method: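 Translocation of GR-ED fusion to nuclear EA restores b-gal, read by luminescence after 1 h room-temperature detection. Engineered CHO-K1 biosensor cells, 1,000/well, exposed 2 h at 37 C to titrations up to 46 uM final.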

[5] = target: Mitogen-activated protein kinase 10 (Mus musculus) (UniProt Q61831); assay: JNK3 AlphaScreen Assay (AID 530);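 also: kinase came from lysate of stimulated human HepG2 cells; signal reports phosphorylation of biotinylated GST-cJun 1-79 at Ser73 with 10 µM ATP; % is scaled to controls: 0 for no effect and ±100 for the full control effect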
Summary of the method: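 Kinase buffer: 20 mM Tris-HCl pH 7.6, 10 mM MgCl2, 1 mM DTT, 0.1 mM Na3VO4, 0.01% Tween-20; ATP 10 uM. Substrate biotin-GST-cJun(1-79), enzyme from activated HepG2 lysates. Detection by Ser73 phospho-antibody AlphaScreen.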

[6] = target: 3',5'-cyclic-AMP phosphodiesterase 4B (Homo sapiens) (UniProt Q07343); assay: qHTS Assay for Inhibitors of PDE-IV (AID 607; active = well fitted activation curve with a large enough effect in the main read-out, with a control signal flat, not every such curve was filed as active; also: % of control where 0% means no effect)
Summary of the method: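 HEK293 ACTOne cells with CNG channel (1000/well), endogenous PDE4; membrane potential dye, compounds up to 22.9 uM final. Fluorescence Ex 535/Em 590; RO 20-1724 (100 uM final) as reference.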

[7] = qHTS Assay for Lipid Storage Modulators (AID 1519; calls by dose curve); conditions: Drosophila S3 cells, BODIPY lipid droplet/cell ratio, laser cytometry, cells loaded with oleic acid
Summary of the method: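 Cells seeded at 5,000 per well were treated with compounds over a concentration series and loaded with oleic acid (400 uM, as added). Lipid droplet fluorescence (488 nm excitation, 500-530 nm channel) was read by laser-scanning cytometry and normalized to 20 uM Triacsin C.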

[8] = target: Cytochrome P450 1A2 (Homo sapiens) (UniProt P05177); assay: p450-cyp1a2 (AID 410; calls by dose curve;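 also: -100% = full effect of reference inhibitor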)
Summary of the method: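 Read-out is luminescence from luciferin produced by CYP1A2 demethylation of Luciferin-ME (100uM, at Km). Detection reagent stopped the 60 min NADPH-dependent reaction; signals were normalized to 57 uM furafylline.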

[9] = NFAT Signaling Pathway (AID 444); conditions: Jurkat NFAT-bla M1, carbachol, beta-lactamase ratio, 5 h;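 also: carbachol stimulus at about its EC50 of 1 µM final; % is scaled to controls: 0 for no effect and ±100 for the full control effect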
Summary of the method: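 Read-out: CCF4 FRET ratio (460 nm/530 nm) after 1 h RT dye loading, used for %activity and AC50 from titration series. Cells: Jurkat NFAT-β-lactamase/M1 line, treated with compound plus 1 uM carbachol for 5 h, 37 °C.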

[10] = target: Ubiquitin carboxyl-terminal hydrolase 1 (Homo sapiens) (UniProt O94782); assay: Inhibitors of USP1/UAF1: Pilot qHTS (AID 504865; active = well fitted curve in the direction sought with a large enough effect; an effect the other way counts as inactive or inconclusive;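 also: rhodamine fluorescence freed from ubiquitin-rhodamine substrate followed over time; top concentration of the series differs between compounds; % is scaled to controls: 0 for no effect and ±100 for the full control effect; nearly all actives have a fitted effect of over 35% in size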)
Summary of the method: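 Deubiquitinase activity followed as kinetic rhodamine fluorescence release from 150 nM Ub-Rho. 1 nM USP1/UAF1 with compound, after 15 min room-temperature preincubation, in HEPES pH 7.8 buffer containing TCEP, EDTA, BSA and Tween-20.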

[11] = target: ATP-dependent 6-phosphofructokinase (Trypanosoma brucei brucei) (UniProt O15648); assay: qHTS Assay to Find Inhibitors of T. brucei phosphofructokinase: hit validation (AID 492961; active = well fitted curve in the direction sought with a large enough effect; an effect the other way counts as inactive or inconclusive)
Summary of the method: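 ADP-Glo luminescence read-out of ADP formed by 1.25 nM PFK from 0.1 mM ATP and 0.5 mM F6P (TEA pH 8.0, 45 min, RT). Compounds titrated; activity normalized to no-enzyme and full-enzyme controls.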

[12] = target: Luciferin 4-monooxygenase (Photinus pyralis) (UniProt P08659); assay: Biochemical firefly luciferase enzyme assay for NPC (AID 624030; active = well fitted curve in the direction sought with a large enough effect; an effect the other way counts as inactive or inconclusive;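 also: purified P. pyralis luciferase at 10 nM with luciferin and ATP substrate; 0% = DMSO and -100% = full luciferase inhibition by PTC124 control; nearly all actives have a fitted effect of over 70% in size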)
Summary of the method: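 Direct inhibition of firefly luciferase enzyme (10 nM final, 50 mM Tris Acetate) assessed by luminescence within 5 minutes. Percent activity scaled between DMSO and PTC124 positive control, with concentration-effect curves classified by fit quality and response.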

[13] = S16 Schwann cell viability assay (CellTiter-Glo assay) (AID 624031; active = well fitted curve in the direction sought with a large enough effect; an effect the other way counts as inactive or inconclusive;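 also: native untransfected S16 rat Schwann cells; cellular ATP luminescence as a viability measure; plate controls were DMSO-treated cells for no effect and cell-free wells for full effect; nearly all actives have a fitted effect of over 70% in size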)
Summary of the method: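 Cells were seeded at 500-750 per well in phenol red-free DMEM with 10% FBS and left overnight. Compounds or DMSO were pinned in, incubation ran 24 h at 37 °C/5% CO2, then CellTiter-Glo reagent was added and luminescence measured.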

[14] = S16 Schwann cell PMP22 intronic element firefly luciferase assay (AID 624032; active = well fitted curve in the direction sought with a large enough effect; an effect the other way counts as inactive or inconclusive;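 also: plate controls were DMSO for no effect and PTC124 positive control mean for full effect; nearly all actives have a fitted effect of over 30% in size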)
Summary of the method: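 Luciferase reporter of PMP22 intronic-element expression in stably transfected S16 rat Schwann cells, read by ONE-Glo luminescence after 24 h compound exposure at 37 C. Activity scaled between DMSO (0%) and positive-control PTC124; concentration-effect curves quality-classified.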

[15] = qHTS profiling for inhibitors of Plasmodium falciparum proliferation (AID 504749; active = well fitted curve in the direction sought with a large enough effect; an effect the other way counts as inactive or inconclusive;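 also: 0% = DMSO vehicle and full inhibition = artemisinin control; nearly all actives have a fitted effect of over 60% in size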); conditions: P. falciparum in erythrocytes, SYBR Green DNA, 72 h
Summary of the method: (§1)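 In a 72 h erythrocytic culture (37 C, humidified, 5% CO2) at 2.5% hematocrit and 0.3% starting parasitemia, compounds were tested; SYBR Green I in detergent lysis buffer stained parasite DNA overnight.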

3D7 = assay: as above; conditions: P. falciparum in erythrocytes, SYBR Green DNA, 72 h; series mostly up to 28.7 µM
Summary of the method: as §1

CP262 = assay: as above; conditions: P. falciparum in erythrocytes, SYBR Green DNA, 72 h; series mostly up to 28.7 µM
Summary of the method: as §1

ECU = assay: as above; conditions: P. falciparum in erythrocytes, SYBR Green DNA, 72 h; series mostly up to 28.7 µM
Summary of the method: as §1

HB3 = assay: as above; conditions: P. falciparum in erythrocytes, SYBR Green DNA, 72 h; series mostly up to 28.7 µM
Summary of the method: as §1

[16] = measured here: cell count channel max response
[17] = measured here: lipid channel max response

Chain of Glucocorticoid receptor (Homo sapiens) (P04150 whole entry, looked up, the tested form may be a part): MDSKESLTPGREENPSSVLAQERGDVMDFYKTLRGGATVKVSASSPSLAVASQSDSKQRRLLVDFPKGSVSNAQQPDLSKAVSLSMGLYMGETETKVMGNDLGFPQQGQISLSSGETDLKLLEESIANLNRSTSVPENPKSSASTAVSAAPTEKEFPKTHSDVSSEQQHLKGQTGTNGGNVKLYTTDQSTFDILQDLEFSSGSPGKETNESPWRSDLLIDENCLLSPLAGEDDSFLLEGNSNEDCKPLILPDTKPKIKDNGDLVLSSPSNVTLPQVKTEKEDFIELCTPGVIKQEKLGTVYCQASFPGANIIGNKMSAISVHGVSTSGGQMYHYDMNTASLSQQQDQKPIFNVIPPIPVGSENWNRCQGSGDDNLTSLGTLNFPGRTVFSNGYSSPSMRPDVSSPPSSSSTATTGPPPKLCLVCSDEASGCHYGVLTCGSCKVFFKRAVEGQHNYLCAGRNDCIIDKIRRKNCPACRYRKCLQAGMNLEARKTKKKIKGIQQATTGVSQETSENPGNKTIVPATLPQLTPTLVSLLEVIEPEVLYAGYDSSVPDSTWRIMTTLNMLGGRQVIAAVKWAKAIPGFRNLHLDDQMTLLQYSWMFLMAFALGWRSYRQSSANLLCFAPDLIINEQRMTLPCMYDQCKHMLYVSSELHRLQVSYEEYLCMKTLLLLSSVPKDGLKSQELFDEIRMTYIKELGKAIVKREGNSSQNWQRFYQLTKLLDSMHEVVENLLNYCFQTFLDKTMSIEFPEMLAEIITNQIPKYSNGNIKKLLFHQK
Chain of Cytochrome P450 1A2 (Homo sapiens) (P05177 whole entry, looked up): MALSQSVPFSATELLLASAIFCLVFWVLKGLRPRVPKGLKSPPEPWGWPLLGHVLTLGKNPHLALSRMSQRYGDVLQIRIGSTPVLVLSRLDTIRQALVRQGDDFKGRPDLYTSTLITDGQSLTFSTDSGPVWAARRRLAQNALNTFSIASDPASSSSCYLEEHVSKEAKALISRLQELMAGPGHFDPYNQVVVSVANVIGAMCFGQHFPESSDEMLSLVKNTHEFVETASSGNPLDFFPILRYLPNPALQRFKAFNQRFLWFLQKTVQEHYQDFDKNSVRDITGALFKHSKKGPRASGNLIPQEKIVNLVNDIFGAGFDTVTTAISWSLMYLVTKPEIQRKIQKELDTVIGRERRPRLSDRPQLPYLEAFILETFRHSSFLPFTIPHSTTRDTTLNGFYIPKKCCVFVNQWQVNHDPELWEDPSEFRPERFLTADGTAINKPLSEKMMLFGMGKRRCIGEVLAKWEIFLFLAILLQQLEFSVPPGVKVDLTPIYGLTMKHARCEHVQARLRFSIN
Chain of 3',5'-cyclic-AMP phosphodiesterase 4B (Homo sapiens) (Q07343 whole entry, looked up): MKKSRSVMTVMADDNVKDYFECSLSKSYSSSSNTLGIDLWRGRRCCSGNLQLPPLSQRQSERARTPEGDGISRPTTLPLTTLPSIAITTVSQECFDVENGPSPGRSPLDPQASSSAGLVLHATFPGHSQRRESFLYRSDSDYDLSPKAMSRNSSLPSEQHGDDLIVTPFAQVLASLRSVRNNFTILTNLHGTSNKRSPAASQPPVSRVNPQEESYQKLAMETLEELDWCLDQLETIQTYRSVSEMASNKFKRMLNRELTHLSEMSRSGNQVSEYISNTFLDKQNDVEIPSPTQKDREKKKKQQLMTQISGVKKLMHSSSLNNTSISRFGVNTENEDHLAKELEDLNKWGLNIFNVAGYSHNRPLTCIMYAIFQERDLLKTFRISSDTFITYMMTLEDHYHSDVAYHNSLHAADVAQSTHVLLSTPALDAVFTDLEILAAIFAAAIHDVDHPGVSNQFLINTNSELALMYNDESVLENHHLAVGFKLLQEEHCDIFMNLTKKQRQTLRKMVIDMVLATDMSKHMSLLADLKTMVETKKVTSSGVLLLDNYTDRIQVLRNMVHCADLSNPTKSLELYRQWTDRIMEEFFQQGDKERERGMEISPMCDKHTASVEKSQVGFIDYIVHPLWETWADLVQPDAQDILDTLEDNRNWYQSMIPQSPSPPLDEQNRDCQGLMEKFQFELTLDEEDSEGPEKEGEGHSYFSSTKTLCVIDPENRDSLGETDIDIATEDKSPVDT
Chain of ATP-dependent 6-phosphofructokinase (Trypanosoma brucei brucei) (O15648 whole entry, looked up): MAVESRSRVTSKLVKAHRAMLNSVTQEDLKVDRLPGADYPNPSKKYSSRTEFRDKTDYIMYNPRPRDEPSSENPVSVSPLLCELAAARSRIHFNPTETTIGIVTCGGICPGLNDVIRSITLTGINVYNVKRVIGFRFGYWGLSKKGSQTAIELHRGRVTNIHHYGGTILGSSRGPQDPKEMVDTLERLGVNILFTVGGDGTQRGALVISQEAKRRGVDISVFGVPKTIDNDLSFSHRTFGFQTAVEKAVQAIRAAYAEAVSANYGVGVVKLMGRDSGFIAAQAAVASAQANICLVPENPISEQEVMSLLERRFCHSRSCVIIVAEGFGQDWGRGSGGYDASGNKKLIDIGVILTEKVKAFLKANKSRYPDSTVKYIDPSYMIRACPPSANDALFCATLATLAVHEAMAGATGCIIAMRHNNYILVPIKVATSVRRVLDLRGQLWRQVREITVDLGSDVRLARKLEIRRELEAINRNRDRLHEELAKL
Chain of Luciferin 4-monooxygenase (Photinus pyralis) (P08659 whole entry, looked up): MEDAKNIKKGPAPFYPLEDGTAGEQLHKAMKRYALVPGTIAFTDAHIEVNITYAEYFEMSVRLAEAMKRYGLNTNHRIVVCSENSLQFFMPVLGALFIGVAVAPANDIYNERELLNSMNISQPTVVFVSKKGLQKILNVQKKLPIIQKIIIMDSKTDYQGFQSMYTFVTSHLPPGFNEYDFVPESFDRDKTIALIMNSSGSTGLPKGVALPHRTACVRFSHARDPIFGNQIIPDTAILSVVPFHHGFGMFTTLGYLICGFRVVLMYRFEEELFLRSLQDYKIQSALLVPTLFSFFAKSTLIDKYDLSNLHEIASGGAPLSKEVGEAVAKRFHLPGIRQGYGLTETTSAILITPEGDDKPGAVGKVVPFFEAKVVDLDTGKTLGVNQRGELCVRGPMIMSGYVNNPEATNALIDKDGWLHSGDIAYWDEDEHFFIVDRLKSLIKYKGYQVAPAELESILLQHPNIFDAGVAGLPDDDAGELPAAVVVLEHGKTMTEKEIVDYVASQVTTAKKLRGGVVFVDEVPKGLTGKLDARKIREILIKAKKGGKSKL
Chain of Ubiquitin carboxyl-terminal hydrolase 1 (Homo sapiens) (O94782 whole entry, looked up): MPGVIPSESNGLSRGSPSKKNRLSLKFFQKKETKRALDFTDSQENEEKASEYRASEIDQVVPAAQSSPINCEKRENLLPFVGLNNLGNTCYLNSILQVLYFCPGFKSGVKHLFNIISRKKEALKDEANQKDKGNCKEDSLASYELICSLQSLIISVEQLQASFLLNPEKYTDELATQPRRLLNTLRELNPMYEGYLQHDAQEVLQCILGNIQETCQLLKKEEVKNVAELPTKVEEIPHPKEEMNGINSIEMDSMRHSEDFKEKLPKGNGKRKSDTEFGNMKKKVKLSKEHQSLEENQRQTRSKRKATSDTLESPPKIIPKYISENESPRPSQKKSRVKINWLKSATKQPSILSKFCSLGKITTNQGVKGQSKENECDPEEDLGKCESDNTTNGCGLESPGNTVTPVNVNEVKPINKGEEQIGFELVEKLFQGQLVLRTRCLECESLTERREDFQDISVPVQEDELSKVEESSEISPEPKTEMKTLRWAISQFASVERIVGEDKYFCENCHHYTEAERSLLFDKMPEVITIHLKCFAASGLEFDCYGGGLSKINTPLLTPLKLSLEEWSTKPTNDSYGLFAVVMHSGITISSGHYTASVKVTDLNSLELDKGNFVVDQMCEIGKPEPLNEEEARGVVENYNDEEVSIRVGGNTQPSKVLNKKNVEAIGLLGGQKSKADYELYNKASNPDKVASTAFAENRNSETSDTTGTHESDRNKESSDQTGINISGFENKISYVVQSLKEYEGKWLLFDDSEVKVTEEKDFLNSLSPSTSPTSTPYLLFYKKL

O=C(O)CNCP(=O)(O)O
20.1%: max response [7, 17]
16.5%: max response [7, 16]
inactive: outcome [1] | outcome [2] | Potency [3] > 46 µM | Potency [4] > 9.22 µM | activity change, negative = inhibition [5] 1.05% [at 11.4 µM] | Potency [6] | activity change, negative = inhibition ([7]; at 57.5 µM (top of the series)) 2.6%

COc1cc2c3cc1Oc1cc(ccc1O)C[C@@H]1c4c(cc(OC)c(O)c4Oc4cccc(c4)C[C@H]3N(C)CC2)CC[N+]1(C)C
inactive: outcome [1] | Potency [8] | activity change, negative = inhibition ([9]; at 17.2 µM (top of the series)) -7.53% | outcome [2] | Potency [3] > 20.6 µM | Potency [4] > 20.6 µM | outcome [5] | activity change, negative = inhibition ([7]; at 25.7 µM (top of the series)) 0.776% | Potency [10]
13.7%: max response [7, 17]
15.7%: max response [7, 16]

CC[C@@H]1[C@@H]2C[C@H]3[C@H]4N(C)c5ccccc5[C@@]45C[C@@H]([C@@H]2[C@@H]5O)N3[C@H]1O
inactive: outcome [1] | Potency [8] | activity change, negative = inhibition ([9]; at 17.2 µM (top of the series)) -7.21% | outcome [2] | Potency [3] > 20.6 µM | Potency [4] > 20.6 µM | Potency [6] | activity change, negative = inhibition ([7]; at 25.7 µM (top of the series)) -1.86% | Potency [11] | Potency [12] | Potency [13] | Potency [14] | activity, negative = inhibition ([15]; at 12.8 µM (top of the series), parasite line A) -1.56% | activity, negative = inhibition ([15]; at 12.8 µM (top of the series), parasite line B) 7.76% | Potency (3D7) | Potency (CP262) | Potency (ECU) | Potency (HB3)
1.73%: max response [7, 16]
1.93%: max response [7, 17]

Clc1ccc(CS[C@@H](Cn2ccnc2)c2ccc(Cl)cc2Cl)cc1
-18.3%: max response [7, 17]
-14.6%: max response [7, 16]
inactive: outcome [1] | activity change, negative = inhibition ([7]; at 25.7 µM (top of the series)) -2.77%

C[C@H](NC(C)(C)C)C(=O)c1cccc(Cl)c1
-2.37%: max response [7, 17]
inactive: outcome [1] | Potency [8] | activity change, negative = inhibition ([9]; at 17.2 µM (top of the series)) -9.97% | activity change, negative = inhibition ([9]; at 38 µM (top of the series)) -9.57% | outcome [2] | Potency [3] > 46 µM and > 20.6 µM | Potency [4] > 46 µM and > 20.6 µM | outcome [5] | Potency [6] | activity change, negative = inhibition ([7]; at 25.7 µM (top of the series)) -1.98% | Potency [11] | Potency [12] | Potency [13] | Potency [14] | activity, negative = inhibition ([15]; at 28.7 µM (top of the series), parasite line A) 3.13% | activity, negative = inhibition ([15]; at 28.7 µM (top of the series), parasite line B) 0.713% | Potency (3D7) | Potency (CP262) | Potency (ECU) | Potency (HB3)
-0.478%: max response [7, 16]

c1ccc(N=Nc2ccccc2)cc1
inactive: outcome [5] | activity change, negative = inhibition ([7]; at 57.5 µM (top of the series)) -5.75%
-21.5%: max response [7, 16]
-24.4%: max response [7, 17]

C[C@H]1C(=O)O[C@@H]2CCN3CC=C(COC(=O)[C@@](C)(O)[C@@]1(C)O)[C@H]23
3.19%: max response [7, 17]
4.14%: max response [7, 16]
inactive: outcome [1] | Potency [8] | activity change, negative = inhibition ([9]; at 17.2 µM (top of the series)) 3.38% | outcome [2] | Potency [3] > 20.6 µM | Potency [4] > 20.6 µM | outcome [5] | activity change, negative = inhibition ([7]; at 25.7 µM (top of the series)) -2.11%
